The campaign covered roughly 190,000 compounds. About 1,300 (0.68%) were called active. Rule as the data show it: active = inhibition above about 50%; inactive = the rest. This excerpt belongs to a sample that is enriched for actives.
target: Mannose-6-phosphate isomerase (Homo sapiens) (UniProt P34949); experiment: MPI inhibition at elevated mannose 6-phosphate – biochemical, fluorescence intensity, high mannose 6-phosphate, primary screen (AID 1220); conditions: recombinant PMI enzyme, coupled fluorescence intensity; at 20 µM; stronger effect = higher value
Sequence (P34949 whole entry, looked up): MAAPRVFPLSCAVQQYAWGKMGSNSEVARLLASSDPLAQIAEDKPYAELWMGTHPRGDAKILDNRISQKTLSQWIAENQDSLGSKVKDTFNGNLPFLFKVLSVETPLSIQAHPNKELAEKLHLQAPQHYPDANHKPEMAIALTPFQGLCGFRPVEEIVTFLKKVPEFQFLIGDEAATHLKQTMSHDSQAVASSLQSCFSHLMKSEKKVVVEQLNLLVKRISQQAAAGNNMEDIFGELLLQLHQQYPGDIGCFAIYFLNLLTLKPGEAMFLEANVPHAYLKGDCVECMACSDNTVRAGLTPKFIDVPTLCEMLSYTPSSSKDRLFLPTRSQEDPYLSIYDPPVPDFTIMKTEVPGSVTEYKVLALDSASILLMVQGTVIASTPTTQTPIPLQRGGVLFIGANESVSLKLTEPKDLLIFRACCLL

Structure (SMILES)	inhibition
Cc1ccc(NS(=O)(=O)c2ccc(Br)cc2)nc1	0.3% (inactive)
Oc1ccc(/C=N/Nc2cc(N3CCCC3)nc(N3CCCC3)n2)cc1	58.7% (active)
COc1ccc(C(=O)Nc2cccc(C(C)=O)c2)cc1OC	-4.1% (inactive)
COc1cc(/C=C(\C#N)c2nc3ccccc3s2)cc([N+](=O)[O-])c1O	71.2% (active)
CN(C)S(=O)(=O)c1cccc(-c2cn3ccccc3n2)c1	-10.7% (inactive)
Cc1ccc(OCC(=O)NCc2ccco2)c([N+](=O)[O-])n1	1.9% (inactive)
Cc1cc(NC(=O)CSc2nnc(C3CC3)n2-c2ccccc2)no1	-7.9% (inactive)
Cc1nn(Cc2ccccc2)c(C)c1NC(=O)CCCn1nc(C)c([N+](=O)[O-])c1C	-2.1% (inactive)
O=C(Oc1cccc2cccnc12)c1ccc2c(c1)OCCO2	29.5% (inactive)
CCOC(=O)c1c(C)oc2ccc(O)c(CN3CCCCC3)c12	6.2% (inactive)
Cc1ccc(C(=O)NCc2ccccc2)cc1Br	12.6% (inactive)
Cc1ccc(NC(=S)Nc2ccc3cn[nH]c3c2)c(C)c1	44% (inactive)
Cc1[nH]c(=O)c(C#N)cc1-c1ccccc1	10.3% (inactive)
COc1ccc(CNC(=O)c2c(N)n(CCCN3CCOCC3)c3nc4ccccc4nc23)cc1	20.1% (inactive)
O=C(N/N=C\c1ccc(-c2ccccc2[N+](=O)[O-])o1)C1COc2ccccc2O1 (configuration not stated)	55.3% (active)
COc1cc(CN2CCC(C(=O)N3CCN(c4ccccc4F)CC3)CC2)ccc1O	13.4% (inactive)
Cc1c(C(=O)NC(C)CCc2ccccc2)cccc1[N+](=O)[O-] (configuration not stated)	10.1% (inactive)
CCN(CC)C(=O)Cn1cc(S(=O)(=O)CC(=O)Nc2ccc3c(c2)OCCO3)c2ccccc21	1.2% (inactive)
O=C1COc2ccc3ccccc3c2CN1	-0.8% (inactive)
CC(C)OP(=O)(c1ccccc1)c1ccccc1	-8.8% (inactive)
CC(C)c1ccc(NC(=O)C(c2ccc3c(c2)OCO3)N2CCCCC2)cc1 (configuration not stated)	10.5% (inactive)
CC(C)CCNC(=S)Nc1ccccc1F	-14.2% (inactive)
O=C(CN1CCN(C(=O)N2CCCCC2)CC1)Nc1ccc(F)cc1	6.5% (inactive)
Cc1[nH]nc2ncc(C(=O)c3cc(F)ccc3O)cc12	-5.1% (inactive)
O=C(Nc1cccc(S(=O)(=O)Nc2ccccc2F)c1)c1ccc2ccccc2n1	44.1% (inactive)
COc1ccc(CNc2oc(Cc3cccc4ccccc34)nc2C#N)cc1	9.4% (inactive)

Structure (SMILES)	inhibition
Oc1c(CN2CCCCC2)cc(COCc2ccccc2)c2cccnc12	23.4% (inactive)
COc1cc(C2C(C#N)=C(C)NC3=C2C(=O)CC(C)(C)C3)ccc1OCCO (configuration not stated)	5.4% (inactive)
CC(=O)c1cccc(NC(=O)CN2C(=S)NC(C)(C)CC2C)c1 (configuration not stated)	-1.5% (inactive)
O=C(Nc1ccccc1)c1cc2c(=O)c3ccccc3oc2nc1C(F)(F)F	4.4% (inactive)
COc1ccc(CN(Cc2cc3cc(OC)c(OC)cc3[nH]c2=O)C(=O)NC2CCCCC2)cc1	0.5% (inactive)
COc1cc(C(=O)ON=C2C=C(C)C(=O)C(C)=C2)cc(OC)c1OC	59.8% (active)
COc1ccc(NCc2cc3ccccc3[nH]c2=O)cc1	59.2% (active)
Cn1c(SCC(=O)Nc2cccc(Br)c2)nnc1-c1cc2ccccc2o1	-14.1% (inactive)
CCN(CC)S(=O)(=O)c1cccc(NC(=O)COC(=O)c2n[nH]c(=O)c3ccccc23)c1	53.3% (active)
Nc1cc2c(cc1[N+](=O)[O-])OCCOCCOCCO2	19.7% (inactive)
CCOc1cc(N2CCOCC2)c(OCC)cc1NC(=O)c1ccccc1	28.4% (inactive)
O=C1C=CC(=O)C(C2=C3C(=O)N(CCc4ccccc4)CC(=O)N3CCC2)=C1	50.6% (active)
Cc1ccc(/C=C/C(=O)N2CC(=O)Nc3ccccc32)o1	1.3% (inactive)
CCC(C(=O)OCC(=O)Nc1cc(C)ccc1OC)c1ccccc1 (configuration not stated)	0.3% (inactive)
CC(C)C/C(O)=C/c1nc2cc(Cl)ccc2oc1=O	55.1% (active)
CC1(C)CC2CC(C)(CN2C(=O)C23CCC(C)(C(=O)O2)C3(C)C)C1 (configuration not stated)	9.1% (inactive)
CC1(C)CC(=O)C2=C(C1)Nc1cc(C(=O)c3ccccc3)ccc1NC2c1ccccn1 (configuration not stated)	-4.3% (inactive)
Cc1ccc(C(=O)NNC(=O)C2CCN(c3nc(C)cc(C)n3)CC2)cc1	-8.6% (inactive)
C#CCOCCOCCOCCNc1nc(N2CCN(C(=O)[C@H](C)n3cc(CCCN=C(N)N)nn3)CC2)nc(N2CCN(C(=O)[C@H](Cc3ccc(O)cc3)n3cc(CCO)nn3)CC2)n1	-38% (inactive)
CCOC(=O)c1cc2c(ccn2C)n1CC(=O)N1CCCC(C)C1 (configuration not stated)	7.2% (inactive)
O=c1cc(-c2ccccc2)c2ccccc2[nH]1	10% (inactive)
O=C(NC1Cc2ccccc2C1)c1cc(COc2ccc(F)cc2Cl)on1	-6.1% (inactive)
COc1cccc(N=Cc2c[nH][nH]c2=O)c1	16.7% (inactive)
CCCN1CCN(CCCNC(=O)CCNC(=O)Cn2ccc3ccccc3c2=O)CC1	-3.5% (inactive)
OCCCNC(=S)Nc1ccc2nc(-c3ccccn3)c(-c3ccccn3)nc2c1	14.4% (inactive)
COc1ccc(N2CCN(C(=O)COc3ccc4ccccc4c3)CC2)cc1	6.1% (inactive)

Structure (SMILES)	inhibition
COc1ccc(OC)c(C2CC(=O)N3CN(c4cccc(Cl)c4)CSC3=C2C#N)c1 (configuration not stated)	35% (inactive)
CCOC(=O)N1CCN(C(=O)Nc2ccc3nc(C)c(C)nc3c2)CC1	48.9% (inactive)
Cc1ccc(/C=C/C(=O)N2CCCN(C(=O)/C=C/c3ccc(C)cc3)CC2)cc1	2.5% (inactive)
Cc1n[nH]c(=S)n1/N=C/c1ccc(-c2ccccc2[N+](=O)[O-])o1	21.2% (inactive)
COc1ccccc1CNc1nc2nc3c(c(=O)n2[nH]1)CCC3	4.2% (inactive)
COc1ccc2[nH]c3c(=O)n(Cc4ccc(C(=O)NCC5CCCO5)cc4)c(=S)[nH]c3c2c1 (configuration not stated)	3.5% (inactive)
CCC(Sc1ncccc1C(=O)O)C(=O)N1CCCC1 (configuration not stated)	-5.9% (inactive)
CCCCCCN1C(=O)C(O)=C(C(C)=O)C1c1ccc(Cl)cc1 (configuration not stated)	3.1% (inactive)
CN1CCN(CC(O)(c2ccc(Cl)cc2)c2ccc(Cl)cc2)CC1	55.4% (active)
CC[n+]1ccc(/C=C/c2ccc(N(C)C)cc2)c2ccccc21	-4.8% (inactive)
Cc1ccc(-c2csc(NC(=O)COc3ccc(N(C)S(=O)(=O)c4ccc(C)cc4)cc3)n2)cc1	8.1% (inactive)
COC(=O)C1=C(C(=O)OC)SC(=C2C(=S)C(C)(C)N(C(=O)CC(C)C)c3ccccc32)S1	33% (inactive)
O=C(CSc1ccc2nnc(-c3ccccc3)n2n1)NCc1ccc2c(c1)OCO2	2.7% (inactive)
CN(C)c1ccc2c(=O)[nH][nH]c(=O)c2c1	24.5% (inactive)
O=C1NC(=Nc2ccccc2)c2ccc([N+](=O)[O-])cc21	-7.3% (inactive)
COc1ccc2c(c1)C1=NN(/C(C)=C/C(C)=O)C(c3cccc(F)c3)C1CC2 (configuration not stated)	44.9% (inactive)
Cc1cc(N)n2ncc(-c3ccc(F)cc3)c2n1	6.9% (inactive)
Cc1ccc2c(c1)/C(=N/N1C(=O)c3ccccc3C1=O)C(=O)N2	8.4% (inactive)
CC1(C)CC(=O)C2=C(C1)N(c1cccnc1)C(N)=C(C#N)C2c1cccs1 (configuration not stated)	53.9% (active)
COc1ccc(N=Cc2cccc(C)c2O)cc1Cl	7.9% (inactive)
O=C(CCc1ccc(S(=O)(=O)N2CCOCC2)cc1)N/N=C/c1ccc(F)cc1F	10.5% (inactive)
CCc1ccc(N2CC(C(=O)N/N=C/c3cc([N+](=O)[O-])ccc3O)CC2=O)cc1 (configuration not stated)	-15.8% (inactive)
CC(C)CN(Cc1c(O)ccc2c3c(c(=O)oc12)CCC3)CC(C)C	10% (inactive)
C#CCNC(=O)C1=C[C@H](c2ccc(Br)cc2)C[C@H](OCCCCO)O1	37.7% (inactive)
COc1ccc(/C=N/Nc2nonc2N)cc1OC	-6.6% (inactive)
CCOC(=O)c1c(C)nc2c(c1-c1ccccc1)C(=O)c1ccccc1-2	-34.4% (inactive)

Structure (SMILES)	inhibition
CC(=O)Nc1cccc(NC(=S)Nc2ccc(F)c(Cl)c2)c1	41.1% (inactive)
O=C(C/C=N\OCc1ccc(Cl)cc1Cl)Nc1ccccc1	15.2% (inactive)
CC(=O)N(C1=C(N)C(=O)c2ccccc2C1=O)C(C)C	54.5% (active)
c1ccc2c(c1)nc1sccn12	-4.9% (inactive)
c1ccc(Nc2ccc3c4c(cccc24)CC3)cc1	17.7% (inactive)
CCCN1CCCc2cc(CN)ccc21	50.4% (active)
CN1CCN(C(=O)C2=C[C@@H](c3ccccc3)C[C@@H](OCc3ccc(CO)cc3)O2)CC1	1.7% (inactive)
O=C(NCc1ccc(N2CCCC2=O)cc1)c1cn(CCc2ccccc2)nn1	3.8% (inactive)
CCOC1(NC(=O)c2ccccc2)C(C)=CC(=O)C=C1C	49.2% (inactive)
CC1=NC(C)(C)Cc2ccccc21	11% (inactive)
CCCCCCOC1(c2ccccc2)OC(=O)c2ccccc21 (configuration not stated)	11.5% (inactive)
O=C(NCc1ccccc1)C1=C[C@H](c2ccc(C(F)(F)F)cc2)C[C@H](OCc2ccc(CO)cc2)O1	46.8% (inactive)
COc1cccc(NC(=O)CSCC(=O)O)c1	8.3% (inactive)
O=C(COC(=O)c1ccc(S(=O)(=O)NCc2ccco2)cc1)NCCC1=CCCCC1	-19.9% (inactive)
CC(NC(=O)C(Cc1ccccc1)NC(=O)c1ccccc1)C(=O)O (configuration not stated)	-5.7% (inactive)
Cc1c(Cc2ccc3c(c2)OCO3)sc(NC(=O)c2ccccc2)c1C(N)=O	2.7% (inactive)
Cc1nn2c(=O)c(NC(=O)c3ccc(Cl)cc3)cnc2s1	0.6% (inactive)
O=[N+]([O-])c1ccc(Cl)cc1Sc1ccccn1	2.7% (inactive)
CC(C)c1cc(NC(=O)c2ccccc2)cc(C(C)C)c1O	8.4% (inactive)
CCN(CC)C(=O)C(=O)Nc1ccc(OCc2ccccc2)cc1	0.5% (inactive)
COc1ccccc1N=Cc1c(C)[nH]n(-c2ccc(C)cc2C)c1=O	11.1% (inactive)
COc1cc(OC)c2c(O)c3c(c(-c4c5c(c(O)c6c(OC)cc(OC)cc46)CO[C@@H](C)[C@H]5O)c2c1)[C@H](O)[C@H](C)OC3	54.8% (active)
O=C1/C(=C/c2ccco2)CCc2ccccc21	56.9% (active)
CCOc1ccccc1-c1c2cc(O)c(=O)cc-2oc2cc(O)c(O)cc12	42% (inactive)
